According to PubChem BioAssay AID686971 (National Center for Advancing Translational Sciences (NCATS), 2013):
Hit rate of the full screen: of about 360,000 compounds, about 7,500 (2.1%) were called active. About 8% were inconclusive and are not listed. Calls follow the shape of the dose curve; as a rule, active = well fitted cell-killing curve with a large enough effect; inconclusive = small, poorly fitted or top-dose-only effect, or effect the other way, or another doubt; inactive = no such curve, though single readings can be large or run the other way. This excerpt belongs to a sample that is enriched for actives.

experiment: qHTS for induction of synthetic lethality in tumor cells producing 2HG: qHTS for the HT-1080-IDH1KD cell line; settings: HT-1080 IDH1 knockdown viability, ATP luminescence, 48 h; series mostly up to 46.1 µM; activity, negative = toxicity: at the top concentration
Description: Unbiased genomic sequencing for 22 glioma genomes found recurrent mutation of IDH1 on chromosome 2q33, a gene encoding the cytosolic isoform of IIDH1 associated with the tri-carboxylic acid cycle (TCA) that catalyzes the oxidative decarboxylation of isocitrate, yielding alpha-ketoglutarate and CO2 via NADP+ to NADPH conversion. Subsequent studies confirmed the recurrent IDH mutations in up to 70% of secondary gliomas and in 10% of AML cases. In addition, the somatic mutation of cancer-associated IDH1 is a point mutation resulting in various amino-acid substituents at Arginine132 (IDH1 R132), a key residue found in the enzyme's active site that when mutated, results in the loss-of-function in metabolizing isocitrate but confers a gain-of-function to produce the oncometabolite 2-hydroxyglutarate (2HG). This in effect defines IDH1 as an oncogene and provides an extraordinary opportunity to discover chemical probes against mutant IDH1 that may translate into much needed new therapies for glioma and AML patients.
This assay aims to perform a synthetic-lethal screen for chemical probes specific for 2HG-producing tumor cells using matched paired cell lines (1) HT-1080-NT fibrosarcoma cell line that overproduces 2HG and (2) HT-1080-IDH1KD cell line which has IDH1 expression knocked-down. Desirable compounds are toxic to the NT fibrosarcoma cell line but not to the IDH1KD cell line. The data in this AID corresponds to the results of the qHTS against the HT-1080 IDH1KD cell line.
[1] Dang L, Jin S, Su SM. IDH mutations in glioma and acute myeloid leukemia. Trends of Mol Med. 2010; 16(9): 387-97.
[2] Dang L et al. Cancer-associated IDH1 mutations produce 2-hydroxyglutarate. Nature. 2010; 465(7300):966.
Molecular Libraries Probe Production Centers Network [MLPCN]
NIH Chemical Genomics Center [NCGC]
Assay Submitter (PI): Lenny Dang Ph.D., Agios Pharmaceuticals
Suspensions of trypsinized HT-1080-IDH1KD cells were dispensed into white, tissue culture-treated, solid 1536-well plates at 5uL/well (750 cells/well final concentration) in RPMI medium supplemented with 5% FBS. Plates were incubated at 37 degrees C for 2 hours, after which 23 nL of compounds or DMSO were delivered to each well using a pin tool. Plates were then incubated at 37 degrees C for an additional 48 hours. CellTiter-Glo viability reagent (Promega) was dispensed into wells (2.5uL/well) and incubated at room temperature for 10 minutes. The plates were measured on a PerkinElmer ViewLux plate reader for luminescent signal (clear filter, 1 sec exp.). DMSO-treated control wells and media-only (no cells) control wells were used to normalize %Activity of identified toxic compounds; DMSO-treated wells corresponded to 0%Activity (100% viability), while media-only controls were used to normalize 100%Activity (0% viability). To minimize variability between cell lines, both HT-1080-NT and HT-1080-IDH1KD lines were dispensed and treated with identical compound series in single batches.
Concentration-response curves were fitted to the signals arising from the resulting luminescence. The concentration-effect curves were then classified based on curve quality (r2), response magnitude and degree of measured activity, and compounds were subsequently categorized based on their curve class.
Potency is read from the fitted curve at half-maximal effect.

Row | Compound | activity, negative = toxicity | Potency
1 | Cc1ccc(C2CN(C)CC2C(=O)c2ccc(F)cc2)cc1 (stereo not given) | -14.3% (inactive) | –
2 | Cc1cc2ccccn2c1C(C[N+](=O)[O-])c1c(F)cccc1Cl (stereo not given) | – | 10.3 µM (active)
3 | COc1ccc2c(c1O)-c1cccc3c1[C@@H](C2)N(C)CC3 | -0.356% (inactive) | –
4 | CC1=CC(=Cc2sc3ccccc3[n+]2C)C=C(C)O1 | – | 10.3 µM (active)
5 | COP(=O)(NS(=O)(=O)c1ccccc1)OC | 9.88% (inactive) | –
6 | C[C@H]1CN([C@@H](C)CO)C(=O)CCCn2nncc2CO[C@H]1CN(C)C(=O)Oc1cccc2ccccc12 | 10.6% (inactive) | –
7 | CC(=O)Nc1ccc(C(=O)C(Cc2ccccc2)N(C)C)cc1 (stereo not given) | 2.05% (inactive) | –
8 | C=CCN1C(=O)C2(C(C(=O)OCC)=C(N)Oc3c2c(=O)oc2ccccc32)c2ccccc21 (stereo not given) | 6.5% (inactive) | –
9 | Cc1cccc(NC(=O)OC2CN3CCC2CC3)c1 (stereo not given) | 5.13% (inactive) | –
10 | Fc1ccc(N2CCN(Cc3ccc4c(c3)OCO4)CC2)cc1 | -4.13% (inactive) | –
11 | O=C1C2CCN(CC2)C1(CO)CO | 9.29% (inactive) | –
12 | c1ccc(N2Cc3ccccc3-n3nncc3C2)nc1 | -2.59% (inactive) | –
13 | CCOc1ccc(-c2cc(C)[n+](CCN(CC)CC)c(-c3ccc(OCC)cc3)c2)cc1 | – | 5.17 µM (active)
14 | Cc1cc(C)cc(NC(=S)NC2CC3CCCC(C2)N3Cc2cccs2)c1 (stereo not given) | – | 12.6 µM (active)
15 | CCOc1cccc(=NC2CCCCC2)c2c(C)[nH]c(C)c12 | – | 20.6 µM (active)
16 | CNC(=O)O/N=C(\N)Cc1csc2ccccc12 | -5.52% (inactive) | –
17 | CC1([N+](=O)[O-])COP(=O)(Nc2ccc(F)cc2)OC1 (stereo not given) | 2.49% (inactive) | –
18 | O=C(NC1CCCCC1)N1Cc2cc(N3CCCCC3)ccc2-n2nncc2C1 | 13.2% (inactive) | –
19 | Cc1ccc(OC(=O)N(C)C[C@@H]2OCc3cnnn3CCCC(=O)N([C@H](C)CO)C[C@@H]2C)cc1 | 0.516% (inactive) | –
20 | CC1CCCN1CCC(C(N)=O)(c1ccccc1)c1ccccc1 (stereo not given) | -8.22% (inactive) | –
21 | CCN1CC2C3CCC(C)(O3)C2C1 (stereo not given) | 13% (inactive) | –
22 | CSCCC(c1nnnn1C(C)(C)C)N1CCC(n2c(=O)[nH]c3ccccc32)CC1 (stereo not given) | -23.7% (inactive) | –
23 | COC(=O)C1=C(c2ccc(OCc3ccccc3)cc2)C[C@@H]2CC[C@H]1N2C(=O)NCc1cccc(F)c1 | -15% (inactive) | –
24 | CCOC(=O)CC(SP1(=S)OCC2(CCCCO2)C(C2CCCCO2)O1)C(=O)OCC (stereo not given) | 6.11% (inactive) | –
25 | O=[N+]([O-])c1ccc(Cl)c(Cl)c1 | 24.3% (inactive) | –
26 | COc1ccc(C(=O)CC2C(=O)N(C)C(=O)N(C)C2=O)cc1 | -2.16% (inactive) | –
27 | CNC(=O)O/N=C(\N)Cc1csc2ccc(Cl)cc12 | – | 20.6 µM (active)
28 | NC(=O)Nc1cccc(C(F)(F)F)c1 | 0.786% (inactive) | –

Row | Compound | activity, negative = toxicity | Potency
29 | O=c1c2ccccc2nc(/C=C/c2ccc(F)cc2)n1-c1ccccc1O | – | 20.6 µM (active)
30 | COc1ccc(NC(=O)N2Cc3ccccc3-n3nncc3C2)cc1 | 14% (inactive) | –
31 | Cc1ccc(-n2c(O)c(C=NCC3CCCO3)c(=O)[nH]c2=O)c(C)c1 (stereo not given) | 5.18% (inactive) | –
32 | CSc1ccc(C(=O)C2CCCN(Cc3ccn[nH]3)C2)cc1 (stereo not given) | 13.8% (inactive) | –
33 | CCCCCCCCCCCCn1ccc(=N)cc1 | – | 1.84 µM (active)
34 | CC(C)n1c(=O)c(C=Nc2ccc(Br)cc2)c(O)n(Cc2ccco2)c1=O | -19.8% (inactive) | –
35 | O=C1NC(=O)C(CCOc2ccccc2)(CCc2ccccc2)C(=O)N1 | 3.48% (inactive) | –
36 | CCOC(=O)[C@]12Cc3cc(OC)ccc3[C@H]1N(C(C)C)C(=O)c1ccccc12 | – | 16.4 µM (active)
37 | O=C1C2(Cl)C3(Cl)C4(Cl)C(Cl)(Cl)C5(Cl)C3(Cl)C1(Cl)C5(Cl)C24Cl (stereo not given) | – | 16.4 µM (active)
38 | CC(=O)NCC1=C(c2ccc3ccccc3c2)C[C@@H]2CC[C@H]1N2Cc1ccco1 | 0.901% (inactive) | –
39 | CC1CNCCN1c1ccc(Cl)cc1 (stereo not given) | 1.1% (inactive) | –
40 | CSc1nc2ccc(C)cc2c(=O)n1-c1cccnc1 | 0.487% (inactive) | –
41 | C[C@H]1CN([C@@H](C)CO)C(=O)CCCn2nncc2CO[C@H]1CN(C)C(=O)Oc1ccccc1 | -2.35% (inactive) | –
42 | CCn1cc(CN2CCCC(C(=O)c3cccc(C(F)(F)F)c3)C2)cn1 (stereo not given) | 5.48% (inactive) | –
43 | CCOC(=O)CNC(=O)N1Cc2cc(N3CCCCC3)ccc2-n2nncc2C1 | 15.5% (inactive) | –
44 | c1ccc(C(CN2CCCCC2)c2ccccc2)cc1 | 14.8% (inactive) | –
45 | O=c1c2ccccc2nc(/C=C/c2ccco2)n1-c1ccccc1O | -27.3% (inactive) | –
46 | COc1ccc(N2C(=O)/C(=C/c3ccco3)C(=O)NC2=S)cc1 | 1.76% (inactive) | –
47 | CCOC(=O)C1(c2ccccc2)CCN(CC(O)c2ccc(NC(C)=O)cc2)CC1 (stereo not given) | -4.56% (inactive) | –
48 | CCN(CC)CCOC(=O)c1cc2cc(COC)ccc2o1 | 4.54% (inactive) | –
49 | CC(CC(C#N)(c1ccccc1)c1ccccc1)N1CCCCC1 (stereo not given) | 7.07% (inactive) | –
50 | COC(=O)C1=C(c2ccccc2)C[C@@H]2CC[C@H]1N2C(=O)NCc1ccco1 | 10.2% (inactive) | –
51 | CC1C(=O)OC2CCN3CC=C(COC(=O)C(C)(O)C1(C)O)C23 (stereo not given) | 6.77% (inactive) | –
52 | COC(=O)C[C@H]1CC[C@H]2NC[C@@H](O)COC[C@@H]2O1 | 22.5% (inactive) | –
53 | S=C(NCCc1ccccc1)N1Cc2cc(N3CCOCC3)ccc2-n2nncc2C1 | -18.7% (inactive) | –
54 | COc1cccc(C(c2nnnn2-c2ccc3c(c2)OCCO3)N2CCC3(CC2)C(=O)NCN3c2ccccc2)c1OC (stereo not given) | – | 16.4 µM (active)
55 | Cc1nc2nc(C)c(CCC(=O)N3CCC4(CC3)OCCO4)c(C)n2n1 | 15.2% (inactive) | –
